Screening results from PubChem.
Compounds with a hit are over-represented: about 5.4% of the library has one in this group of screens.
aDG glyco act: increases alpha dystroglycan glycosylation; Pro5-aDG cells, alpha-DG glycosylation AlphaScreen (IIH6); 0% Pro5, 100% B10-LARGE cell signal; activation, % at 10 µM; 360,000 tested, 0.22% active;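 active = activation of at least 8% versus controls, or a plate z-score of at least 8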;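 also: Pro5 are CHO cells carrying HIG-tagged alpha-DG that lacks glycosylation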
rCAG binder: r(CAG) repeat RNA binding. AID 651821. inhibition, % at 3 µM. TO-PRO-1 dye displacement fluorescence. 370,000 tested, 1.3% active;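 active = inhibition above the plate cutoff, the mean of all test compounds on that plate plus 3 SD, cut at about 35% in these data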;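 also: 0% = DMSO alone and 100% = 100 µM mitoxantrone as full dye displacement; higher means more dye released from RNA so lower well fluorescence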
ALR H2O2 inh: human ALR oxidase inhibition via reduced H2O2. 290,000 tested, 3.8% active. P55789. purified ALR, DTT oxidation, H2O2 HRP-luminol luminescence. inhibition, % (concentration not given with the values). AID 485317;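 active = mean replicate inhibition above about 79%, with every replicate also reaching it, limit read from the data; inconclusive = only one of the two criteria met; inactive = mean below limit and not every replicate reaching it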
PHOSPHO1 block: inhibitors of human PHOSPHO1 phosphatase. Q8TCT1. recombinant PHOSPHO1, absorbance phosphatase assay. inhibition, % at 13.3 µM. 290,000 tested, 1.1% active. AID 1565; in the data active = inhibition above about 60%
Target sequence (Q8TCT1 whole entry, looked up): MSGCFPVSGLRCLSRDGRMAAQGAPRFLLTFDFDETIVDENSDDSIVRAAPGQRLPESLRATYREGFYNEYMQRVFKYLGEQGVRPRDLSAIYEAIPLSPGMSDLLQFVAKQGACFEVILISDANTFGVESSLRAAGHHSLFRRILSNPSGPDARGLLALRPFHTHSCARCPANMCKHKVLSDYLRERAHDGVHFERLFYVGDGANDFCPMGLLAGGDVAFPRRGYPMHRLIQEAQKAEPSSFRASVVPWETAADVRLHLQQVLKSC
APOBEC3G inh: blocks human APOBEC3G single-stranded DNA deamination | recombinant A3G, ssDNA deamination FAM/TAMRA fluorescence | inhibition, % at 20 µM | 330,000 tested, 0.28% active;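 active = inhibition of at least 40% at 20 µM, with no more than 30% in the related APOBEC3A deaminase screen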;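 also: plate controls were DMSO wells with A3G for no effect and wells lacking A3G enzyme for full effect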
A3A deaminase: human APOBEC3A DNA deaminase inhibition; recombinant A3A, FAM/TAMRA ssDNA deamination fluorescence; AID 493011; P31941; inhibition, % at 20 µM; 330,000 tested, 0.41% active;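 active = at least 40% inhibition at 20 µM here, with at most 30% in a related deaminase screen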;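 also: plate controls were A3A with DMSO for no effect and wells lacking A3A enzyme for full effect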
Target sequence (P31941 whole entry, looked up): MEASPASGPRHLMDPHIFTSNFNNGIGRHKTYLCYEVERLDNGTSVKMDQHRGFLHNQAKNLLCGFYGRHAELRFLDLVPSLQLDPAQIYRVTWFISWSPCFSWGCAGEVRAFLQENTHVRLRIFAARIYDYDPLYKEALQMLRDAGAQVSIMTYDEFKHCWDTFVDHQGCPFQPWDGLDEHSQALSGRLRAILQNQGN
* marks the source's active call; other numbers are inactive results; ? = inconclusive; . = no result given.

SMILES	aDG glyco act	rCAG binder	ALR H2O2 inh	PHOSPHO1 block	APOBEC3G inh	A3A deaminase
O=S1(=O)CC2c3ccccc3CCN2CN1Cc1ccccc1 (configuration not stated)	.	-0.8	.	.	.	.
CCCCCCCCCn1c2c(c(=N)c3c1CCC3)CCC2	0.4	.	-24.4	16.6	-0.8	0.2
O=C(OCc1ccccc1)N1Cc2ccnnc2CC1c1ccccc1-c1ccc(C(F)(F)F)cc1 (configuration not stated)	.	1.7	.	.	.	.
Cc1nnc(NC(=O)CCSc2ccc(Cl)cc2)s1	0.3	-0.5	-4.4	60.0*	-5.0	-1.3
COc1ccc(/C=N/NC(=O)c2ccc(C)nc2)cc1O	0.0	1.4	97.4*	29.5	-1.9	-7.6
O=C(CSCc1ccc(Cl)cc1)Nc1ccc(O)cc1C(=O)O	-0.1	5.2	96.3*	40.1	-3.4	-5.3
Cc1ccc(OCc2nnc(SCC(=O)Nc3ccc(OCc4ccccc4)cc3)n2-c2ccc(Cl)cc2)cc1	.	7.9	.	.	.	.
O=C(NNS(=O)(=O)c1ccccc1[N+](=O)[O-])c1ccccc1Cl	0.4	2.0	-28.6	30.4	-8.2	-1.7
CCN(c1ccc(OC)cc1)S(=O)(=O)c1nnc(NC(=O)c2ccco2)s1	-0.1	20.5	-3.7	29.3	-2.8	3.7
Cc1cccc(-n2c(N)cc(=O)nc2SCC(=O)Nc2nnc(CC(C)C)s2)c1	.	.	.	10.8	-3.6	-5.2
O=c1c2cc3cccnc3nc2ncn1CCc1c[nH]c2ccccc12	.	10.7	.	.	.	.
CCOC(=O)N1CCN(S(=O)(=O)c2ccc(C(=O)NNc3nc4c(C)cccc4s3)cc2)CC1	-0.2	75.5*	57.7	-13.5	-5.3	-1.9
CC(C)c1ccc(Nc2nc(Cl)nc(NCCO)n2)cc1	0.7	1.7	97.4*	24.7	-5.2	-0.4
COc1cc(CNc2ccc(N3CCOCC3)cc2)ccc1OCC(=O)NC(C)(C)C	0.2	3.7	99.3*	.	-5.8	-2.0
CCn1c(SCC(=O)c2cccs2)nnc1-c1cccs1	-0.1	-3.2	18.5	70.5*	-0.3	-0.6
Cc1[nH]c2ccccc2c1/C=N/Nc1cccc(C(=O)O)c1	-0.1	21.4	.	60.8*	1.6	10.0
Cn1ccnc1SCc1cccc([N+](=O)[O-])c1	-0.2	0.8	98.4*	32.3	-6.9	-5.3
CCc1cc(C(=O)NNC(=S)NC(C)c2ccccc2)cs1 (configuration not stated)	0.1	6.2	37.2	64.9*	2.0	3.1
O=C(COC(=O)CSCC(=O)N1CCCCC1)Nc1ccc(Cl)cc1	-0.2	-4.6	88.9*	-10.8	-3.0	-3.2
Cc1oc(-c2ccccc2F)nc1CS(=O)(=O)CC(=O)N1CCCCCC1	-0.2	1.6	10.4	18.2	0.8	1.1
COc1ccc(O)c(/C=N/NC(=S)Nc2cccc(S(=O)(=O)N(C)C)c2)c1	0.5	21.8	72.6	18.3	.	.
O=c1oc2ccccc2c(NC2CCCCC2)c1NS(=O)(=O)c1ccc(F)cc1	0.0	0.2	10.3	26.1	9.0	2.7
O=C(Nc1ccc(F)cc1F)NC1CC1	0.1	-4.3	-3.9	-40.0	-0.4	0.5
COC(=O)c1[nH]c2cc(C)ccc2c1NC(=O)CN1CCc2cc(OC)c(OC)cc2C1	0.7	.	.	7.0	-8.2	-0.8
O=C(O)C1Sc2[nH]c(=O)sc2C2c3cc(Cl)ccc3OC(=O)C12 (configuration not stated)	0.0	4.7	94.0*	89.4*	-4.4	-3.0
SMILES	aDG glyco act	rCAG binder	ALR H2O2 inh	PHOSPHO1 block	APOBEC3G inh	A3A deaminase
COCC(C)n1c(C)cc(C(=O)CSc2nnc(Nc3ccccc3F)s2)c1C (configuration not stated)	-0.1	8.8	8.7	80.1*	-3.0	3.7
CC(=O)c1cnc(SCc2ccc(Cl)cc2)nc1C	0.4	-5.4	0.6	24.5	-10.0	-2.3
Cc1nnc(NC(=O)CCSc2ccccc2)s1	0.0	-1.0	-3.4	7.0	-1.2	-0.3
COc1ccc(/C=C2\C(=O)ON=C2c2ccccc2)cc1	0.1	-0.1	97.8*	31.3	0.4	-2.3
N=c1c[n+](-c2ccc(Cl)cc2)[n-]o1	0.1	-1.4	-13.0	93.0*	-0.7	-1.7
CC1CC2=C(C(=O)O1)C(c1ccc(Cl)cc1)Nc1ccccc1N2 (configuration not stated)	0.0	-2.3	98.8*	-1.5	-5.6	-2.5
O=C(O)C1=CC(=C(c2ccc(O)c(C(=O)O)c2)c2ccc(O)c(C(=O)O)c2)C=CC1=O	.	.	97.4*	.	.	.
O=C(Cc1ccc(Cl)cc1)OCc1nnc(-c2ccccc2)o1	0.7	-4.7	-5.1	60.0*	-2.5	3.0
COC(=O)[C@]12C[C@H](CC(=O)N3CCC(c4ccccc4)CC3)C(=O)N(Cc3ccc4c(c3)OCO4)C1=C[C@H](C(C)(C)C)O[C@@H]2C	.	10.7	.	.	.	.
CCCC(=O)Nc1ccc(-c2csc(NNC(C)=O)n2)cc1	-0.1	1.3	98.6*	-15.9	-2.4	0.8
CN1OC[C@@H]2CN3C(=NCCc4ccccc4)Sc4ccccc4[C@@H]3C[C@@H]21	.	0.1	.	.	.	.
CN1C=CC=C/C1=C(\C#N)c1nc2ccccc2[nH]1	-0.1	-3.5	98.6*	6.7	-8.9	-4.1
COc1ccccc1CNc1ncc(-c2ccccc2)n1C	0.3	5.0	.	29.1	-4.7	-5.0
COc1cc(OC)cc(C(=O)N2CCC(N3CCN(c4ccccc4)CC3)CC2)c1	0.3	-1.4	82.4*	21.5	-6.0	-1.6
Cc1nc(C)c(CC(=O)N/N=C/c2ccc(O)cc2)c(=O)[nH]1	0.0	-2.6	90.1*	-6.9	-6.2	-0.4
CCN(CC(=O)NCc1cccs1)C(=O)c1ccc(Cl)c(Cl)c1	2.1	0.6	1.4	.	-6.0	-5.6
Cc1ccc(-c2cc(NC(=O)Cc3c[nH]c4ccccc34)ccc2N(C)c2cccnc2)cc1	.	10.2	.	.	.	.
Cc1oc(-c2cccc(Cl)c2)nc1CS(=O)(=O)CC(=O)NCCN1CCOCC1	-0.2	0.8	95.4*	35.7	-5.4	-2.1
CCC/C(=N\NC(=O)c1ccc(CSc2nncn2C)cc1)c1ccccc1	0.1	2.4	-45.5	5.6	-2.6	2.2
COc1ccc(CN2CCC(n3nccc3NC(=O)C3CCCC3)CC2)cc1	-0.2	-2.8	-7.1	61.0*	-3.1	-0.5
